# Assay outcomes (PubChem)
# M1 PAM = human CHRM1 positive allosteric modulation | CHO-K1 hM1, Fluo-8 calcium fluorescence, ACh EC20; 0% = ACh EC20, 100% = maximal ACh | P11229 | 360,000 tested, 0.088% active | AID 588819 | activation, % at 3 µM; in the data active means activation above about 19%, passing the limit was not always enough
# Target sequence (P11229 whole entry, looked up): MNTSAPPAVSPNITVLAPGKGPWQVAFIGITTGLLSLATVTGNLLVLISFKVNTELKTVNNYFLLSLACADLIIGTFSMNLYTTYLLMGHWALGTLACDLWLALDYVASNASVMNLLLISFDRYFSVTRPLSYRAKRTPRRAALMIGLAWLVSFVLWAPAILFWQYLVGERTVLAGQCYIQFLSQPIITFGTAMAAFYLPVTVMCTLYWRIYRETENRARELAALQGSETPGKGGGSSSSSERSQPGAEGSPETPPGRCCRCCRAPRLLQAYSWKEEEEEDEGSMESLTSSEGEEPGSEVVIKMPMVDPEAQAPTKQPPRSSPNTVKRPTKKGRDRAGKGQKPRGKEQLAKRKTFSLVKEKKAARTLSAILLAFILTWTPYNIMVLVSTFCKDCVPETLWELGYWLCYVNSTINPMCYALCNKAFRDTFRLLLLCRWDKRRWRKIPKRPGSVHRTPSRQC
# CHRM1 agonist = agonists of human M1 muscarinic receptor; activation, % at 3 µM; AID 588814; 360,000 tested, 0.33% active; CHO-K1 hM1, Fluo-8 calcium fluorescence, agonist mode; 0% DMSO, 100% acetylcholine EC100;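 active means activation above the run's mean compound activation plus 3 SD, cut at about 16% in these data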;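 further: peak over basal fluorescence ratio within a 140 s kinetic read after compound addition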
# M1 PAM parental = counter-screen for M1 PAMs: effect in parental CHO-K1 cells. activation, % at 3 µM. 360,000 tested, 0.02% active. ATP EC20, Fluo-8 calcium fluorescence; 0% at ATP EC20, 100% at ATP max. AID 602247;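 active means activation above the run cutoff, the mean activation of all test compounds plus 3 SD, cut at about 40% in these data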;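 further: peak over basal fluorescence ratio in a 140 s read after ATP addition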
# CHO-K1 Ca antag = counter-screen for M1 antagonists: effect in parental CHO-K1 cells. ATP-induced calcium, Fluo-8 fluorescence. inhibition, % at 3 µM. 360,000 tested, 0.6% active;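 active means inhibition above a per-plate cutoff, the plate's mean sample inhibition plus 3 SD, cut at about 24% in these data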;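 further: 0% = DMSO plus EC80 ATP and 100% = DMSO alone without ATP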
# CHRM1 antagonist = blocks human M1 muscarinic receptor; P11229; inhibition, % at 3 µM; CHO-K1 hM1, Fluo-8 calcium fluorescence, ACh EC80 antagonist; AID 588852; 360,000 tested, 1.3% active;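 active means percent inhibition above its own plate's cutoff, namely the mean of that plate's compound wells plus 3 SD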;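 further: peak over basal fluorescence ratio during 140 s after agonist addition; 0% = ACh EC80 plus DMSO and 100% = DMSO alone without agonist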
# M1 ag parental = M1 agonist counterscreen hit in parental CHO-K1 cells; activation, % at 3 µM; 360,000 tested, 0.48% active; AID 602248; Fluo-8 calcium fluorescence; scaled to maximal ATP response, vehicle zero; in the data active means activation above about 15%;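 further: untransfected CHO-K1 host cells lacking M1 receptor as counterscreen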
# Active calls of the source: *; x = not tested or not shown. Compounds with a hit are over-represented: about 2.3% of the library has one in this group of screens.
SMILES,M1 PAM,CHRM1 agonist,M1 PAM parental,CHO-K1 Ca antag,CHRM1 antagonist,M1 ag parental
CCOC(=O)c1csc(-c2snnc2C)n1,3.3,2.6,9.5,-0.1,-9.7,16.7*
FC(F)Sc1ccc(NC(=S)N2CCN(c3ccccn3)CC2)cc1,-18.2,-5.2,-16.4,17.5,22.3*,13.5
COc1c(C)cc(C(=O)C2CCCN(Cc3cccc4nccnc34)C2)cc1C (stereo unspecified),-28.8,-11.7,3.5,-8.2,42.4*,1.0
CCCCCOC(=O)Cn1c(=O)oc2ccccc21,4.9,-8.4,10.1,1.5,-7.8,0.3
Clc1ccc(CSc2nnc(NC3=NCCCCC3)s2)cc1,-15.9,-5.1,-3.1,-0.7,33.4*,0.6
CC(Oc1cccc(Cl)c1)C(=O)Nc1ccc(S(=O)(=O)NC2=NCCCCC2)cc1 (stereo unspecified),7.2,12.0,2.8,-8.2,-8.2,11.6
COc1cc(Cl)ccc1OCc1cc(C(=O)NCCCN2CCCC2=O)no1,-5.3,-2.8,-15.0,-3.2,5.8,1.0
O=C(CSc1cn(CCNC(=O)c2cccs2)c2ccccc12)NC1CCCC1,-2.7,5.4,16.4,-9.2,-26.5,2.4
CCc1nc2c(OCc3cccc(Cl)c3)cccn2c1N(C)C(=O)C1CC1,-6.0,-9.3,21.9,-8.5,-8.9,0.2
CCCOc1ccc(-c2c(C(=O)N/N=C/c3ccc(OCC)cc3)nnn2-c2nonc2N)cc1,-5.3,-4.7,-12.4,25.7*,7.2,-0.5
Cc1c(-n2c(-c3ccccc3)nc3ccccc3c2=O)c(=O)n(-c2ccccc2)n1C,-3.1,-4.5,10.8,2.7,5.7,20.6*
CCCCN1CCC(CN2C(=S)NC[C@@H]2CC(C)C)CC1,6.2,-11.3,18.5,-1.7,-3.2,0.8
CC(NC(=O)COC(=O)CNC(=O)C1CCCCC1)c1ccccc1 (stereo unspecified),10.0,0.5,-13.4,8.8,-10.6,-0.2
CC[N+](CC)(CC#Cc1ccccc1)CC(=O)c1ccc(Cl)cc1,-24.7,-12.3,4.3,-6.0,35.5*,0.6
Cc1ccc(-c2ccc(/C=C3\SC(N4CCOCC4)=NC3=O)o2)cc1,3.1,-6.0,7.8,-1.0,0.8,1.5
CCCNC(=O)c1cc(C2CCCCN2C(=O)OCC(C)C)on1 (stereo unspecified),-20.2,-9.4,-11.9,4.8,41.8*,-0.5
COc1ccc(C(=O)/C=C2/c3ccccc3CC(C)(C)N2C)cc1OC,3.7,1.1,8.2,-4.3,-3.4,0.7
Fc1ccccc1Cn1c2[n+](c3ccc(C(F)(F)F)cc31)CCCCC2,-20.4,-8.8,5.6,-3.0,33.6*,0.2
CC1CCc2nn(CC(=O)N3CCc4ccccc43)cc2C1 (stereo unspecified),-34.5,-13.6,9.3,5.6,101.8*,0.9
CCOC(=O)c1c(NC(=O)CN2C(=O)NC3(CCCCC3C)C2=O)sc(C)c1CC (stereo unspecified),0.3,-0.2,-16.2,16.2,3.4,22.6*
COc1ccc(/C=N/Nc2nc(-c3cccnc3)nc3ccccc23)cc1OC,-16.2,-0.3,0.9,1.9,25.8,4.8
CC(C)Oc1ccc(CN2CCC2(C)C(=O)Nc2ccc3c(c2)OCO3)cc1 (stereo unspecified),-13.5,-4.4,21.1,-5.7,16.6,0.0
O=C(CN(Cc1cccs1)C(=O)CNS(=O)(=O)c1ccc(Cl)cc1)NCC1CCCO1 (stereo unspecified),7.3,-1.1,14.2,-7.1,-10.0,0.7
CCOc1ccsc1C(=O)O,0.8,-3.6,-26.9,29.9*,-1.2,1.1
Cc1ccc(C)c(S(=O)(=O)NCCN2CCOCC2)c1,3.2,-5.4,6.1,-11.8,-6.2,2.0
SMILES,M1 PAM,CHRM1 agonist,M1 PAM parental,CHO-K1 Ca antag,CHRM1 antagonist,M1 ag parental
O=C(/C=C/c1ccccc1)CC(O)(c1ccccc1)C(F)(F)C(F)F (stereo unspecified),-22.2,-8.4,23.5,-6.6,37.6*,17.2*
Cc1cc2nc(C)c(=O)n(C)c2cc1C,9.9,-5.8,1.8,-0.6,-12.9,0.2
CC(C)C[C@H]1CN=C(N(C)C)N1CCc1cccc(F)c1,-4.2,-12.6,-12.1,-14.5,6.3,0.4
CCOc1ccc(NC(=O)NCCCn2c(C)nc3cc(C)c(C)cc32)cc1,-21.1,-3.5,3.5,-10.2,45.8*,1.0
Fc1ccc(-c2ccc3c(c2)C2CC3CCN2)cc1 (stereo unspecified),-30.0,-4.3,5.5,-2.1,39.3*,4.6
FC(F)Sc1ccc(NC(=S)NC2CCCCC2)cc1,-10.4,-0.9,4.0,8.2,17.6,12.0
CCOC(=O)c1[nH]c2ccc(F)cc2c1NC(=O)Nc1ccccc1OC,5.0,-5.0,9.6,-1.3,-9.9,16.4*
Cc1cccc2c(N=O)c(O)[nH]c12,4.7,-1.4,1.8,-6.4,-3.3,0.4
Cc1ccc(NC(=O)C2CCN(S(=O)(=O)c3c(C)nn(C)c3C)CC2)c(Cl)c1,5.8,-4.1,15.8,37.2*,-9.2,1.7
CCN1CCN(C(=O)c2cc3cc(F)ccc3[nH]2)CC1,8.7,-6.3,-28.7,33.8*,-9.4,-0.5
Cc1ccc(C)c(SCC(=O)OCC(=O)NCCNC(=O)COC(=O)CSc2cc(C)ccc2C)c1,6.2,-0.7,-2.4,0.6,-3.9,0.5
S=C1NC[C@H](Cc2ccccc2)N1CC1CCN(CCCC2CCCC2)CC1,-26.6,-11.2,7.9,-9.2,38.5*,2.3
CN(C)CCOC(C1CCCCC1)C1CCCCC1,-20.3,-5.3,35.7,-16.7,48.9*,9.1
O=C(Nc1ccccc1)N1CCCC(c2nc(-c3ccc(F)cc3)no2)C1 (stereo unspecified),1.7,-3.9,16.7,-7.3,-17.4,1.2
N#CCS(=O)(=O)c1ccccc1,-3.8,-2.3,-9.5,0.4,11.8,-0.1
CC(C)N1CCN(c2ccncc2S(=O)(=O)N2CCN(C)CC2)CC1,-25.9,-8.4,13.1,-5.7,46.8*,0.3
CN1CCN(c2ccc(S(=O)(=O)N3CCCCC3)cc2NC(=O)COc2ccc([N+](=O)[O-])cc2)CC1,-12.7,-4.0,-22.4,19.9,32.0*,-0.3
